# Calb FLC – C. albicans growth modulation with fluconazole; growth inhibition, % (concentration not given with the values); 300,000 tested, 0.57% active; C. albicans CaCi-2 (fluconazole-resistant clinical isolate) + fluconazole, Alamar Blue growth, 48 h;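 active = growth inhibition above about 58% in most replicates, limit read from the data, passing the limit was not always enough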;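 also: all wells also contain fluconazole at 8 µg/ml as a sub-toxic cotreatment; 0% = median of DMSO wells and 100% = median of geldanamycin control wells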
# Shn3 3UTR inh – Schnurri-3 reporter inhibition in Clone20 osteoblasts | Clone20 osteoblast Shn3 3'UTR firefly luciferase, 24 h | inhibition, % at 12.5 µM | 360,000 tested, 0.52% active | AID 588674;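 active = mean inhibition of at least 75% with every replicate also reaching 75%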;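 also: 0% = median of neutral control wells and 100% = pilot-screen positive control compound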
# 697 NFkB inh – lowers PMA/ionomycin-induced NF-kB signal in 697 B cells. 697 B-cell NF-kB luciferase reporter, 16 h. inhibition, % at 4 µM. 330,000 tested, 0.33% active. AID 435022; in the data active = inhibition above about 35%
# Beta apoptosis – blocks beta cell apoptosis; INS-1E cytokine-induced death, ATP luminescence, 48 h; percent of positive-control rescue, neutral wells zero; 300,000 tested, 0.8% active; protection from apoptosis, % (concentration not given with the values);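 active = Every replicate reaches about 75%, or at least half do and their mean reaches it too, limit read from the data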;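 also: 0% = cytokine-treated negative control wells and 100% = positive control rescue; higher means more ATP so stronger rescue from cytokine killing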
# Jurkat NFkB inh – inhibitors of the PMA/ionomycin-induced NF-kB reporter in Jurkat cells; PMA/ionomycin-induced NF-kB luciferase reporter, luminescence; inhibition, % at 4 µM; 330,000 tested, 0.53% active; in the data active = inhibition above about 50%
# Jurkat NFkB conf – lowers PMA/ionomycin-induced NF-kB signal in Jurkat cells | shares compounds with Jurkat NFkB inh | Jurkat NF-kB luciferase, 16 h | inhibition, % at 4 µM | 2,700 tested, 27% active;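 active = inhibition reaching about 45% at 4 µM in either replicate, limit read from the data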;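 also: plate controls were PMA/ionomycin stimulated DMSO wells for no effect and unstimulated DMSO wells for full effect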
# 697 NFkB conf – lowers PMA/ionomycin-induced NF-kB signal in 697 B cells | inhibition, % at 4 µM | 697 B-cell NF-kB luciferase, 16 h | shares compounds with 697 NFkB inh | AID 449746 | 2,000 tested, 35% active; in the data active = inhibition mostly above about 28%, no sharp cut-off; inactive = mostly below about 22%
# Numbers without * were called inactive; i = inactive; u = inconclusive; x = no result given. An excerpt weighted towards active compounds, which were near 2% of everything screened.
SMILES,Calb FLC,Shn3 3UTR inh,697 NFkB inh,Beta apoptosis,Jurkat NFkB inh,Jurkat NFkB conf,697 NFkB conf
CN1CCN(c2ccc(-c3cccc(NC(=O)COc4ccc(Cl)cc4Cl)c3)nn2)CC1,u,8.4,-110.3,x,-169.8,-18.0,x
C=C(C)Cc1c(C)c(C#N)c2[nH]c3ccccc3n2c1=O,-2.0,13.2,-2.6,32.5,-16.5,x,x
CC(=Nc1ccccc1)c1sc2ccccc2c1O,7.0,-81.2,-251.1,-4.4,-158.2,-17.0,-22.6
Cc1ccsc1/C=C1\CCc2ccccc2C1=O,-1.9,-13.4,-342.1,25.4,-141.1,x,-299.4
Cc1ccc(C(=O)OCC(=O)c2ccccc2)cc1,-0.8,-62.4,-119.5,-1.4,-168.6,-62.7,x
O=C(/C=C/c1ccccc1Br)c1ccc2c(c1)OCO2,6.7,9.7,-33.6,3.2,-22.4,x,x
COc1cc(NC(C)CCCN)c2ncccc2c1 (stereo unspecified),5.1,6.5,44.4*,121.4*,64.9*,35.6,37.8*
CCOC(=O)CSc1nc2cc3c(cc2cc1C#N)OCCO3,39.1,0.9,-355.5,0.2,-173.5,-101.0,-208.2
O=C(NCc1ccccc1Cl)C1CCN(C(=O)c2ccco2)CC1,7.5,x,-4.5,-1.8,9.0,x,x
COc1ccc(CCNc2c(C)c(C)nc3ncnn23)cc1,0.9,80.8*,89.4*,100.5*,69.6*,65.0*,54.0*
NC(=O)c1ccsc1NC(=O)c1ccc2c(c1)CCCC2,12.7,-31.7,-301.7,24.7,-182.8,-120.2,-358.5
COc1cc(OC)cc(C(=O)Nc2ccc([N+](=O)[O-])cn2)c1,1.4,-9.0,-22.1,6.1,-9.4,x,x
Cc1cc(N(C)C)ccc1N=Nc1ccc2ncccc2c1,-9.2,-46.5,-182.8,-5.0,-164.6,-104.6,x
CCn1cc2nc(SCC(=O)Nc3ccc(OC)cc3OC)n(Cc3ccc(OC)cc3)c(=O)c2n1,-4.9,26.1,-22.5,18.8,51.5*,29.9,x
COc1ccccc1C1NC(=O)NC(C)=C1C(=O)OC1CCC(C)CC1 (stereo unspecified),0.3,-2.8,-4.4,-7.4,-0.3,x,x
O=C(Nc1nc2ccccc2[nH]1)c1ccc(Cl)cc1,5.0,3.3,-319.6,23.9,-139.7,x,-341.6
COc1cc(/C=C(\NC(=O)c2cc(OC)c(OC)c(OC)c2)C(=O)NC(C(=O)O)c2ccccc2)cc(OC)c1OC (stereo unspecified),-4.5,5.7,5.0,-2.1,1.5,x,x
COc1cc(OC)c2c(-c3cccc(-c4ccc(OC)c(F)c4)c3)cc(=O)oc2c1,x,-8.8,-347.0,x,x,x,-258.1
COc1ccc(N/C=C2\CCc3ccccc3C2=O)cc1,12.1,20.5,-290.1,19.4,-196.6,14.4,-9.3
CC(=O)Nc1cc2nn(-c3ccccc3)nc2cc1Cl,-3.3,-34.0,-348.9,-1.0,-188.9,-80.2,-206.2
O=C(CCN1C(=O)/C(=C/c2ccc(Cl)cc2)SC1=S)Nc1cccc(C(=O)O)c1,-1.3,6.1,13.4,-0.4,23.2,x,x
COc1cc2sc3ccc(C#CC4(O)CCCCC4)cc3c(=O)c2cc1OC,4.7,-53.3,-332.0,35.9,-297.5,-86.0,-410.6
COc1cc(SC)ccc1C(=O)Nc1ccc2ncccc2c1,44.7,-102.2,-382.5,9.5,-205.9,-152.6,-344.7
Cc1c(-c2nc(-c3ccc(C(C)(C)C)cc3)no2)n(C)oc1=O,-15.3,x,-418.1,x,59.8*,-30.6,-412.7
CCCc1nc2ccc(C(=O)OC)cn2c1Cc1ccc(C)cc1,x,-23.9,x,x,x,x,x
SMILES,Calb FLC,Shn3 3UTR inh,697 NFkB inh,Beta apoptosis,Jurkat NFkB inh,Jurkat NFkB conf,697 NFkB conf
CC(=O)c1cc2c(C)c(C(=O)c3ccccc3)oc2cc1O,17.6,-6.4,-362.4,-5.4,-185.9,-92.7,-302.8
O=C(NC1C=CS(=O)(=O)C1)c1sc2ccccc2c1Cl (stereo unspecified),14.9,9.7,-4.3,-18.2,55.7*,17.9,x
CCOc1cc(S(=O)(=O)NCc2ccncc2)ccc1Cl,31.7,83.4,58.5*,111.2*,64.9*,68.5*,98.5*
C#CC(=O)N(c1cc(OC)ccc1OC)C(C(=O)NC1CCCC1)c1cccs1 (stereo unspecified),-2.4,89.8*,98.5*,6.0,95.4*,85.0*,105.4*
COC(=O)CCN1CCc2cc(N=Nc3ccc([N+](=O)[O-])cc3)ccc21,-3.6,-44.8,-281.6,39.6,-90.1,x,-94.7
Cc1cccc(C(C)C)c1NC(=O)COC(=O)CCC(=O)N(CC(C)C)c1c(N)n(CC(C)C)c(=O)[nH]c1=O,x,-12.3,x,x,x,x,x
O=C(Nc1ccc2c(c1)OCO2)c1cc2nc(C3CC3)cc(C(F)(F)F)n2n1,10.5,-0.1,x,x,x,x,x
O=c1c2ccccc2oc2cc(C#Cc3ccccn3)ccc12,6.4,-40.8,-253.8,-1.2,-182.0,-85.7,-238.2
O=C(Nc1ccc(N2CCN(C(=O)c3ccc(Cl)cc3)CC2)cc1)c1ccc2c(c1)OCCO2,1.7,89.0*,38.6*,24.8,58.4*,57.3*,-39.9
Cc1ccc(O)c(NC(=O)C2CC(c3c(F)cccc3Cl)=NO2)c1 (stereo unspecified),11.9,-117.6,-14.9,2.1,51.0*,14.1,x
Cc1ccc(CNS(=O)(=O)c2ccc(-c3cnc(C4CC4)o3)cc2)cc1,9.3,-9.5,-17.2,-6.1,-6.1,x,x
CCN1C/C(=C/c2ccc(OC)c(O)c2)C(=O)/C(=C/c2ccc(OC)c(O)c2)C1,52.1,-20.3,-117.6,96.9*,88.9*,44.4*,x
Clc1ccc(-c2cc(-c3ccccc3)on2)cc1,x,-139.2,-209.8,-0.9,-173.2,-91.6,x
O=C(/C=C\Nc1ccccc1Br)c1ccc2c(c1)OCO2,-19.6,34.1,-355.7,17.7,-168.7,-40.2,-213.1
COc1ccc(-c2nc3ccccn3c2NCc2ccc3c(c2)OCO3)cc1,-44.7,-31.4,-33.9,6.9,-49.2,x,x
CN1CCN(c2ccc(-c3cccc(NC(=O)COc4ccc(Cl)cc4)c3)nn2)CC1,6.3,-99.7,-128.8,x,-178.7,-54.5,x
COc1ccc(C(=O)Nn2c(C)nc3ccccc3c2=O)cc1[N+](=O)[O-],-7.2,-10.9,-2.6,-5.3,-21.7,x,x
Cc1ccc(NC(=O)COCC(=O)Nc2ccc(F)cc2)cc1,15.5,-14.3,11.8,-5.2,-10.2,x,x
Cc1cc(C)c(S(=O)(=O)N2CCCCC2CCNC(=O)C(=O)NC2CC2)c(C)c1 (stereo unspecified),-2.1,62.5,i,13.8,-79.6,x,i
O=C(/C=C/Nc1ccccc1)c1ccccc1,5.8,-12.6,-260.5,-11.2,-191.3,-58.8,-184.7
CC(=O)Nc1cccc(-c2csc(Nc3ccc(Cl)cn3)n2)c1,u,-52.3,-194.0,x,-156.3,-76.0,x

# Source: PubChem (several laboratories)
